Measurements from PubChem BioAssay AID587 (National Center for Advancing Translational Sciences (NCATS), 2007).
In all, about 59,000 compounds went through this assay and about 35 (0.06%) were called active. Not shown: some 19% with an inconclusive outcome. The sample holds actives, similar compounds and a random draw of the others, so the mix is not that of the screen. Rule as the data show it: active = max dye-equivalent concentration above about 10 nM; inconclusive = between about 1.1 nM and that limit; inactive = weaker than that.

assay: qHTS Assay for Spectroscopic Profiling in Texas Red Spectral Region; settings: Compound fluorescence, Texas Red channel, 547/618 nm
Text: NIH Molecular Libraries Screening Centers Network [MLSCN] NIH Chemical Genomics Center [NCGC] […] Occasionally, the artifactual effect may originate from the compound#s own spectral or other biophysical properties which generally tend to track its assay concentration. Pre-screening/profiling the library with respect to the compounds# spectral properties should help one exclude false positives early on. While the most informative fluorescent profiling data set is obtained by performing a full excitation and emission scan of each well by using a monochromator-based plate reader, such an approach is practical only on a very limited scale as scanning each well requires long time. An alternative approach, applied here, is to perform plate reader scans using selected excitation and emission wavelength pairs to generate a multidimensional relational database that correlates compound concentration and the respective relative fluorescence intensity at a given wavelength set. A standard curve of Texas Red (TR) present on each plate as six-point concentration series, was used to compute a normalized fluorescence response, termed dye-equivalent concentration, for each compound at each concentration.
NCGC Assay Protocol Summary: Buffer: 100 mM Tris buffer, pH 8.0 Dye standard plate: The wells in columns 1 through 4 of a Kalypsys polypropylene 1536-well compound plate were filled with standard solutions of fluorophore corresponding to the spectral region of interest. Solutions of TR were placed in the following wells: U1, V1: 3 mM, U2, V2: 300 uM, U3, V3: 30 uM, U4, V4: zero (DMSO), W1, X1: 3 uM, W2, X2: 900 nM, W3, X3: 300 nM, W4, X4: zero (DMSO). Assay Steps: Six uL of buffer were dispensed to 1536-well Greiner black plates. Compounds and dye standards (23 nL) were transferred via Kalypsys PinTool. The plates were incubated for 15 min at room temperature, and then read on ViewLux (Perkin-Elmer) High-throughput CCD imager using 547 nm and 618 nm excitation and emission filter set. Keywords: NIH Roadmap, MLSCN, MLI, MLSMR, qHTS, NCGC, Texas Red, Fluorescent Profiling.

Max dye-equivalent concentration, inactive:
COc1ccc(-n2c(SCC(=O)NCc3cccs3)nnc2-c2ccoc2C)cc1
CCOC(=O)CCc1c(C)c(C#N)c2[nH]c3ccccc3n2c1=O
COCCn1c(=O)c(-c2cccs2)nc2cnc(N3CCN(C)CC3)nc21
CCOc1ccc(-c2nnn(CC(=O)N3CCN(c4ccc(OC)cc4)CC3)n2)cc1OCC
Oc1ccc2ccccc2c1C=NCc1c(O)ccc2ccccc12
O=c1c(-c2cc(F)cc(F)c2)nc2cnc(Oc3ccccc3)nc2n1C[C@H]1CCCO1
COC(=O)CNC(=O)c1ccc2c(c1)S(=O)(=O)c1ccccc1C2=O
Cc1c(C(=O)CN2CCOCC2)[nH]c2ccccc12
CC1(C)S[C@@H]2[C@@H](NC(=O)[C@@H](N)c3ccccc3)C(=O)N2[C@H]1C(=O)O
Cc1c(C)c2c(c(C)c1O)CC[C@@](C)(CN1CCN(c3cc(N4CCCC4)nc(N4CCCC4)n3)CC1)O2
COCCn1c(=O)c(-c2cc(F)cc(F)c2)nc2cncnc21
COc1ccccc1CNc1ncnc2ccc(-c3ccc4c(c3)OCO4)cc12
Cc1nc2cnc(N3CCNCC3)nc2n(Cc2ccc(F)cc2)c1=O
Cc1cc(C)n(-c2ccc(Cl)c(C(=O)O)n2)n1
O=C(CN1CCN(c2ccccn2)CC1)NCc1cccs1
CCc1c(C)sc(NC(=O)c2ccc(Br)o2)c1C(=O)OC
CC1Cc2cc(/C(O)=C3\C(=O)C(=O)N(CCN4CCOCC4)C3c3ccccc3F)ccc2O1 (stereo not drawn)
COc1ccc(OC)c(CN2C(=O)CCC2(C)C(=O)NC2CCCCCC2)c1 (stereo not drawn)
COc1ncc2nc(-c3ccc(Cl)cc3)c(=O)n(-c3ccccc3)c2n1
O=C(OCC(O)C(O)COC(=O)c1ccccc1)c1ccccc1 (stereo not drawn)
O=c1[nH][nH]c(=O)c2cc(N3CCCC3)ccc12
CC(C)c1nc(N2CCOCC2)c(C#N)c2c1COC(C)(C)C2
COc1ccccc1NC(=O)CSc1nc2sc(C)c(C)c2c(=O)n1Cc1ccco1
